Structures are written as SMILES. The whole screen tested about 320,000 compounds, of which about 740 (0.23%) were called active. Entries that show only a call come without a potency. Another 2% or so got no clear call; they are omitted. This is one part of a sample in which actives are shown more often than they occur. The call rests on the fitted dose curve; in most records, active means well fitted activation curve with a large enough effect; inconclusive means small, poorly fitted or top-dose-only effect; inactive means no such curve, though single readings can be large or run the other way.
Potency means the concentration at half of the fitted maximal effect.

The nature of this experiment: qHTS Assay for Small Molecule Inhibitors of Mitochondrial Division or Activators of Mitochondrial Fusion. Further: nearly all actives have a fitted effect of over 45% in size. The following applies: S. cerevisiae fusion-defective mutant growth rescue, CellTiterGlo 48 h; series mostly up to 46.1 µM. From the text:
NIH Chemical Genomics Center [NCGC] NIH Molecular Libraries Probe Production centers Network [MLPCN] MLPCN Grant: MH081279-01 Assay Submitter (PI): Jodi M. Nunnari NCGC Assay Overview: The budding yeast S. cerevisiae is a powerful system to study mitochondrial fusion. Unlike other organisms, yeast cells without functional mitochondrial DNA (mtDNA) can be propagated and studied as long as they maintain a mitochondrial compartment and are provided with a fermentable carbon source. When mitochondrial fusion is blocked in yeast, mitochondrial tubules rapidly fragment and division continues unopposed. Under conditions where fusion is compromised in mammalian cells, nearly identical changes in mitochondrial structure have been observed. Thus, these findings indicate that steady state mitochondrial structure in cells is a characteristic and specific indicator of fusion activity. Mounting evidence has pointed to a connection between mitochondrial dynamics and apoptosis in mammalian cells. These studies indicate that in mammalian cells mitochondrial dynamics are more integrated into cellular processes than in yeast cells and have evolved not only to distribute the organelle but also to aid in the regulation of cellular homeostasis. Mitochondrial fusion proteins attenuate apoptosis by inhibiting the release of cytochrome c from mitochondria, in part by controlling cristae structures. Thus, small molecules that inhibit mitochondrial […] may promote apoptosis and potentially act as novel chemotherapeutics and stimulation of apoptosis has become an attractive target of anti-cancer therapies. To identify inhibitors of mitochondrial division, we exploit the growth phenotypes of mitochondrial fusion-defective mutants. The temperature sensitive fusion alleles, such as fzo1-1 and mgm1-5, cause mitochondrial membranes to fragment in cells under non-permissive conditions and cells lose mtDNA, and are unable to grow in the presence of non-fermentable carbon source glycerol. Inhibiting mitochondrial division rescues growth. We have developed and optimized a luminescence cell viability assay in 1536 well format for the identification of inhibitors in the yeast mitochondrial fusion-defective assay.
The yeast glycerol stocks where kindly supplied by the laboratory of Dr. Jodi Nunnari, University of California, Davis. All yeast glycerol stock solutions were stored in single use aliquots at -80C. The CellTiterGlo luminescence reagent, containing luciferase and luciferin, were purchased from Promega, and the reagents were stored according to manufacturer's instructions. The Buffer components for the YPEG yeast growth medium were purchased from Sigma-Aldrich (St. Louis, MO). YPEG growth medium: 1% (w/v) yeast extract, 2% (w/v) Bacto-peptone, 3% Ethanol, 3% glycerol, 0.4mM Tryptophan, 0.36mM Adenine. qHTS Assay Protocol: 1.#Dispense 2.5 ul yeast growth medium per 1536 well plate. 2.#Transfer 23 nl per well of compound to plate. 3.#Dispense 2.5 ul yeast solution at appropriate seeding density per well. 4.#Incubate for 48 hours at 37C. 5.#Dispense 5 ul of CellTiterGlow solution per well. 6.#Incubate at ambient for 10 minutes. 7.#Read using bio-luminescence protocol on Viewlux.
Background: qHTS replaces the single test concentration by a dilution series.
For `O=C1NC(=O)C(CCc2ccccn2)(Cc2cccc(Cl)c2Cl)C(=O)N1c1ccc(Br)cc1` (stereo not given), the Potency was 11.2 µM (active). `O=C(COc1ccc2ccccc2c1)N1CCN(Cc2ccncc2)CC1`: the Potency entry is “inactive”. On to `CC1=CC(=Cc2sc3ccccc3[n+]2C)C=C(C)O1`, for which the Potency result was “inactive”. For the compound `C=CCN1CCC23c4c5ccc(O)c4O[C@H]2C(=O)CC[C@@]3(O)C1C5` (stereo not given in full), the Potency entry was “inactive”. Then `Cc1nn(Cc2ccccc2Cl)c(Cl)c1C(=O)OC(C(=O)NC(N)=O)C(C)C` (stereo not given), with “inactive”; and `C=CCN1C(=O)C2(C(C(=O)OCC)=C(N)Oc3c2c(=O)oc2ccccc32)c2ccccc21` (stereo not given), with “inactive”.

For `Clc1ccc2nc3c(c(-c4ccccc4)c2c1)CNCC3`, the Potency result is “inactive”. Turning to `c1ccc2c(c1)[I+]c1ccccc1-2`, the Potency was 0.291 µM (active). In the case of `CC(=O)NBr`, the Potency entry is “inactive”. For the compound `N[C@@H](Cc1c[nH]c2ccccc12)c1nnc(SCc2c(F)cccc2Cl)o1`, the Potency result was “inactive”.

The values are drawn from PubChem BioAssay AID485298 (National Center for Advancing Translational Sciences (NCATS), 2010).
